Laboratory results published in PubChem BioAssay.
Active and inactive are the calls of the source.

Columns and labels:
[1] = system: Human papillomavirus type 1a protein E7 (residues 44-93); assay: HPV1a E7 fragment binders on microarrays, primary screen, biochemical, small-molecule microarray, residues 44-93, 635 nm fluorescence (AID 1108); settings: small-molecule microarray binding, fluorescence 635 nm; higher = more signal;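 note: E7 fragment applied at 1 µg/mL in TBST for 1 h at 4 C; score combines spot fluorescence with its signal to noise ratio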
[2] = modulators of HCV replicon luciferase signal, primary screen, HCV replication inhibitor project, Huh7 cells, luciferase reporter (AID 1109); settings: 48 h, higher = more signal;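 note: huh7 hepatoma cells harbouring a luciferase neomycin HCV replicon reporter; luciferase luminescence as measure of HCV replicon replication; test concentration not given here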
[3] = target: Left-right determination factor 2 (Homo sapiens) (UniProt O00292); assay: LEFTY2 binders on small-molecule microarrays, primary screen, biochemical, small-molecule microarray, 635 nm fluorescence scan (AID 1110); settings: LEFTY2 binding, higher = more signal
Chain of Left-right determination factor 2 (Homo sapiens) (O00292 whole entry, looked up): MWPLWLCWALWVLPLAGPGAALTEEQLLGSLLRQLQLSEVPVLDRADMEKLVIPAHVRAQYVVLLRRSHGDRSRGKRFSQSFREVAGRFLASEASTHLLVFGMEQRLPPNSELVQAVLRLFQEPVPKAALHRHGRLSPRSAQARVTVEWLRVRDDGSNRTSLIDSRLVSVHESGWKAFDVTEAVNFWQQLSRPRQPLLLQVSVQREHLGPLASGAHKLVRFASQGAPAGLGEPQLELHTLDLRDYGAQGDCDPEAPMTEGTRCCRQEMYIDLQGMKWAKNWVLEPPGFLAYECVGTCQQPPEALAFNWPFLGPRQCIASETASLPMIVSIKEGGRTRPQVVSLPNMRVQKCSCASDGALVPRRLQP

[4] = target: Calmodulin-1 (Homo sapiens) (UniProt P0DP23); assay: CALM1 binders on microarrays, EGTA buffer, profiling panel, biochemical, small-molecule microarray, Cy5-labelled CALM1 (AID 1111); settings: Cy5-CALM1 binding fluorescence, higher = more signal;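 note: labelled calmodulin applied in Tris saline Tween buffer holding calcium plus EGTA and DTT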
[5] = target: Calmodulin-1 (Homo sapiens) (UniProt P0DP23); assay: calcium-bound CALM1 binders on microarrays, profiling panel, artefact control for SMM control-protein annotation, biochemical, small-molecule microarray, Cy5-labelled CALM1, plus calcium (AID 1112); settings: Cy5-CALM1 binding fluorescence, higher = more signal;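 note: score merges spot fluorescence with signal to noise from triplicate slides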
[6] = small-molecule microarray binders of probe aWnt5a, primary screen, biochemical, biotinylated probe, 635/667 nm fluorescence (AID 1113); settings: higher = more signal;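 note: score merges 667 nm fluorescence intensity with signal-to-noise per printed feature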
[7] = small-molecule microarray binders of probe aShh, primary screen, biochemical, biotinylated probe, 635/667 nm fluorescence (AID 1114); settings: higher = more signal;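 note: probe is biotin-labelled aShh protein from a stem cell growth factor screen; measures binding of labelled protein to compounds printed on the slide; score merges feature fluorescence at 667 nm with signal-to-noise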
[8] = small-molecule microarray binders of probe aNog, primary screen, biochemical, biotinylated probe, 635/667 nm fluorescence (AID 1115); settings: higher = more signal;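 note: probe is biotinylated aNog protein used at 0.15 µg/mL for 1 h at 4 C; z-score combines 667 nm fluorescence of each spot with its signal to noise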
[9] = target: Torsin-1A-interacting protein 1 (Homo sapiens) (UniProt Q5JTV8); assay: LAP1 binders from COS7 cell lysate, primary screen, small-molecule microarray, 635/667 nm fluorescence (AID 1116); settings: COS7-hLAP1 lysate binding, 635 nm fluorescence, higher = more signal
Chain of Torsin-1A-interacting protein 1 (Homo sapiens) (Q5JTV8 whole entry, looked up): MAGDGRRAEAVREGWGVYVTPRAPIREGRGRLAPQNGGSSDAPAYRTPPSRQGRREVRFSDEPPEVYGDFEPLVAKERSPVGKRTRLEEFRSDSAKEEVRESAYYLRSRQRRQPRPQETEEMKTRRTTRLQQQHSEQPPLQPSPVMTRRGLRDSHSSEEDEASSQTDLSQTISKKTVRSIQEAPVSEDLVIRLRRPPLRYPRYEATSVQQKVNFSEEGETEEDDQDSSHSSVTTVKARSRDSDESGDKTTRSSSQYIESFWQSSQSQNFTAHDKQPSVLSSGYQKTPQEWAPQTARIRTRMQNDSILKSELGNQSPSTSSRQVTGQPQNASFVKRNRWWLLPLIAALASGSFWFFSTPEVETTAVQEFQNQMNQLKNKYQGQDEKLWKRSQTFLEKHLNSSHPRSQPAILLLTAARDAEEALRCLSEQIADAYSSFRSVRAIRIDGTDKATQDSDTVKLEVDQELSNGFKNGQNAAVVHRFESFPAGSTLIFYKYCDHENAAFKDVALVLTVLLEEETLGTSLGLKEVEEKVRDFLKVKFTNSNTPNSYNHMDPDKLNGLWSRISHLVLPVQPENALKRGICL

[10] = target: Alpha-bungarotoxin (Bungarus multicinctus) (UniProt P60615); assay: alpha-bungarotoxin binders on microarray, profiling panel, artefact control for SMM control protein annotation, biochemical, small-molecule microarray, Alexa647 label, 635/667 nm fluorescence (AID 1117); settings: alpha-BTX-A647 binding fluorescence, higher = more signal
Chain of Alpha-bungarotoxin (Bungarus multicinctus) (P60615 whole entry, looked up): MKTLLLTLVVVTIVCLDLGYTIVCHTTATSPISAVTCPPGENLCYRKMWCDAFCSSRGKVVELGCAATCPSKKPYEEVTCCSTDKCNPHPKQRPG

Albumin (Bos taurus) = Albumin (Bos taurus) (UniProt P02769); assay: bovine serum albumin binders on microarray, profiling panel, artefact control for SMM control protein annotation, biochemical, small-molecule microarray, Alexa647 label, 635/667 nm fluorescence (AID 1118); settings: BSA-A647 binding, fluorescence 635 nm, higher = more signal;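 note: score merges 667 nm emission intensity and signal-to-noise per printed compound spot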
Chain of Albumin (Bos taurus) (P02769 whole entry, looked up): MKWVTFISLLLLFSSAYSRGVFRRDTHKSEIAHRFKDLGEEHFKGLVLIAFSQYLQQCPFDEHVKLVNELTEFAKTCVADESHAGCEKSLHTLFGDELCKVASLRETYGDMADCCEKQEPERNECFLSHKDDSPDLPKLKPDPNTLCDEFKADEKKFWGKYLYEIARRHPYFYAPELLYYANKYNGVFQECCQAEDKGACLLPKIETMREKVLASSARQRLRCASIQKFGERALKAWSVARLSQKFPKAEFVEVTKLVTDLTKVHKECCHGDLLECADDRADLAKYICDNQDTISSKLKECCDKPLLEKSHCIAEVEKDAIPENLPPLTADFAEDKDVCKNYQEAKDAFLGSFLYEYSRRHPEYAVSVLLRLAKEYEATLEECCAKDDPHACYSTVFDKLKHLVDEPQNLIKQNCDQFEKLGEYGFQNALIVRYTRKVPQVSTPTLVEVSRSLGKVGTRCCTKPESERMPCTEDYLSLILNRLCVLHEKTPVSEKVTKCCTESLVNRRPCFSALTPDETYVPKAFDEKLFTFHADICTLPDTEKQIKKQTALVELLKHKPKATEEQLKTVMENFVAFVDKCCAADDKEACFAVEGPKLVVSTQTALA

[11] = small-molecule microarray binders of probe aXIP, primary screen, biochemical, NeuroSMM set, 635/667 nm fluorescence (AID 1119); settings: higher = more signal, called active from +8 up or from −8 down;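 note: probe is the protein aXip251-270 applied at 1 µg/mL to compound-printed slides; binding of probe to printed compounds measured as 667 nm fluorescence plus signal to noise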
[12] = small-molecule binders of probe aNOTCH3, primary screen, biochemical, small-molecule microarray, 635/667 nm fluorescence (AID 1120); settings: higher = more signal;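 note: probe is a biotin-tagged antibody raised against NOTCH3 rather than NOTCH3 protein; score merges spot fluorescence near 667 nm with spot signal to noise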
[13] = small-molecule binders of probe aNOTCH2, primary screen, biochemical, small-molecule microarray, 635/667 nm fluorescence (AID 1121); settings: higher = more signal;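 note: score merges feature fluorescence read at 667 nm with its signal to noise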
[14] = target: Carbonic anhydrase 2 (Homo sapiens) (UniProt P00918); assay: CAII small-molecule binders, profiling panel, biochemical, small-molecule microarray, Alexa647-labelled CAII (AID 1122); settings: CAII-A647 binding fluorescence, higher = more signal
[15] = COS7 lysate on small-molecule microarray, probe aHis, 635 nm (AID 1123); settings: COS7 cell lysate, fluorescence, higher = more signal;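 note: z-score combines 667nm fluorescence intensity with signal-to-noise per printed compound spot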
[16] = compound binding in COS7 lysate, probe aLAP1, primary screen, cell lysate, small-molecule microarray (AID 1124); settings: probe aLAP1, fluorescence, higher = more signal;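 note: lysate comes from COS7 cells expressing LAP1 and is applied at 0.3 µg/mL; score merges spot fluorescence near 667 nm with signal-to-noise over triplicate slides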
Sam68 (KHDRBS1) = assay: Sam68 small-molecule binders, primary screen, biochemical, small-molecule microarray, 635 nm fluorescence (AID 1125); settings: small-molecule microarray binding, higher = more signal;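 note: score merges 667 nm channel intensity with signal to noise over triplicate slides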
[17] = system: Chordin-like protein 2 (CHRDL2); assay: CHRDL2 small-molecule binders, primary screen, biochemical, small-molecule microarray, 635 nm fluorescence (AID 1126); settings: small-molecule microarray binding, fluorescence 635 nm; higher = more signal;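 note: printed compound slides probed with Chrdl2 protein at 4 µg/mL for 1 h at 4 C; score merges 667 nm emission intensity with signal to noise over three replicate slides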
[18] = target: Concanavalin-A (Canavalia ensiformis) (UniProt P02866); assay: ConA small-molecule binders, primary screen, artefact control for SMM control protein annotation, biochemical, small-molecule microarray, Alexa647 label, 635 nm (AID 1127); settings: ConA-A647 binding fluorescence, higher = more signal;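 note: z combines 667 nm emission intensity with signal-to-noise across three replicate slides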
Chain of Concanavalin-A (Canavalia ensiformis) (P02866 whole entry, looked up): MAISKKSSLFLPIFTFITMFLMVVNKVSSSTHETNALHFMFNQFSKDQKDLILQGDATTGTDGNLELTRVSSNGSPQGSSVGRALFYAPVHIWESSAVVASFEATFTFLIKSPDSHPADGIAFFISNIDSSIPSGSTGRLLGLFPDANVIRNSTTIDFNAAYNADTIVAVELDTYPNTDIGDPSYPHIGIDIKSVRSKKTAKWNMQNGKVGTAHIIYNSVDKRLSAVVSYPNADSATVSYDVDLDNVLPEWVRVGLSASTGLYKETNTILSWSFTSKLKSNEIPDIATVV

| SMILES | composite z-score [1] | z-score [2] | composite z-score [3] | composite z-score [4] | composite z-score [5] | composite z-score [6] | composite z-score [7] | composite z-score [8] | composite z-score [9] | composite z-score [10] | composite z-score (Albumin (Bos taurus)) | composite Z-score [11] | composite z-score [12] | composite z-score [13] | composite z-score [14] | composite z-score [15] | composite z-score [16] | composite z-score (Sam68 (KHDRBS1)) | composite z-score [17] | composite z-score [18] |
| --- | --- | --- | --- | --- | --- | --- | --- | --- | --- | --- | --- | --- | --- | --- | --- | --- | --- | --- | --- | --- |
| Cn1cccc1C(O)C1C=CC2C(=O)NC(=O)C2N1Nc1ccccn1 (stereo not given) | -1.15 | -0.803 | -0.136 | -0.0487 | -0.472 | -0.0512 | 0.0723 | -0.0446 | -0.0327 | -0.086 | 0.809 | 0.0019 (inactive) | -0.0166 | -0.171 | 0.914 | -0.318 | 0.503 | -1.45 | 0.148 | -0.0954 |
| O=C1C[C@@H](O)[C@@H](O)[C@@H]2[C@@H]3C(=O)N(C4CCCCC4)C(=O)[C@@H]3CC[C@H]12 | 0.717 | -0.0951 | 0.456 | -0.0292 | -0.57 | -0.114 | -0.309 | 0.0051 | 0.473 | -0.0214 | 0.258 | -0.236 (inactive) | 0.0208 | -0.0761 | 0.168 | 0.323 | -0.505 | 0.742 | 0.325 | 0.564 |
| C#CCCCON=C1C[C@@H](O)[C@@H](O)[C@@H]2[C@@H]3C(=O)N(CCC(=O)OCC)C(=O)[C@@H]3CC[C@@H]12 | -0.58 | -2.78 | -0.174 | -0.335 | 0.0811 | -0.0748 | 0.246 | 0.206 | -0.221 | 1.04 | 0.674 | -0.521 (inactive) | 0.0836 | -0.0404 | -0.0544 | 0.166 | 1.05 | -0.349 | 0.715 | -0.962 |
| CCN(CC)c1ccc(N2CC=CC34O[C@@H]5/C=C\CCC(C)OC(=O)C5[C@H]3C(=O)N(CCCO)[C@@H]4C2=O)cc1 (stereo not given in full) | -0.0672 | -0.527 | -0.434 | -0.671 | -0.431 | -0.128 | 0.0469 | -0.216 | 0.581 | -0.625 | -0.909 | 0.589 (inactive) | -0.185 | -0.189 | 0.868 | -0.368 | -0.0197 | -0.383 | -0.618 | -0.608 |
| C=CC[C@@H]1C=C[C@H](ON=C[C@@H](OC)[C@H](C)C=CCC(=O)OC)[C@@H](CO)O1 | 0.241 | -0.581 | 0.283 | -0.67 | -1.65 | -0.0222 | -0.0035 | -0.526 | 0.848 | -0.741 | -0.286 | 0.0176 (inactive) | 0.062 | -0.0242 | 0.131 | 0.336 | -0.108 | 0.496 | 0.075 | -0.225 |
| COc1ccc([Si](C)(C)[C@H]2[C@H](CC(=O)N3CCC[C@H]3CO)O[C@@]3(C(=O)N(Cc4cccc(N5C(=O)COc6ccccc65)c4)c4ccccc43)[C@@H]2C)cc1 | 1.08 | -2.51 | 0.805 | 1.36 | 0.487 | 0.0556 | -0.17 | 0.274 | 1.16 | -0.654 | 0.34 | 0.33 (inactive) | 0.0293 | -0.0556 | 0.437 | 2.38 | 0.125 | 1.26 | 0.959 | 0.997 |
| CCc1cc2c(nc1CC)CCN(CCC(C)=NOC(C)CN1CCCc3nc(C)c(C)cc31)C2 (stereo not given) | 1.13 | -2.1 | 0.482 | 0.276 | -0.544 | 0.245 | 1.38 | 0.774 | 0.849 | 1.21 | 0.263 | 1.74 (inactive) | 0.724 | 0.271 | 0.461 | 1.18 | 0.0412 | 1.29 | 0.726 | 0.952 |
| COC(=O)[C@H](C)NC(=O)CCC1CC(OC(=O)NCc2cccc3ccccc23)CC2(CCCC(COC(=O)NCC3CCCCC3)O2)O1 (stereo not given in full) | 1.32 | -0.411 | 0.776 | 0.708 | -0.798 | -0.174 | -0.0035 | -0.501 | 0.587 | 0.585 | -0.409 | -0.551 (inactive) | 0.175 | -0.0984 | 0.612 | 1.61 | 0.486 | 1.29 | 0.62 | 1.12 |
| COc1cccc([C@H]2Oc3ccc(OC)cc3C(=NO[C@H](C)c3cn([C@@H]4COC[C@H]4O)nn3)[C@@H]2O)c1 | -0.632 | -0.0869 | -0.647 | 0.0409 | -0.421 | -0.184 | -0.147 | -0.36 | -0.1 | 1.7 | -0.224 | -0.0239 (inactive) | -0.279 | -0.179 | 0.377 | -0.162 | -0.358 | -0.523 | -0.353 | 0.472 |
| COC(=O)[C@@]1(Cc2ccc(F)cc2)[C@H]2c3cc(C(=O)N(C)C)n(Cc4ccc(OC)c(OC)c4)c3C[C@H]2CN1C(=O)c1ccccc1 | 0.0897 | -1.44 | -0.137 | 0.482 | 0.0167 | 0.0833 | 0.299 | 0.338 | 0.0894 | 0.0611 | 0.378 | 0.206 (inactive) | 0.194 | 0.265 | 0.866 | 0.383 | -0.253 | -0.309 | 0.106 | -0.189 |
| CO[C@@H]1COC(=O)CC=C[C@@H](C)COC(=O)[C@H](COCc2ccccc2)NC(=O)CC=C[C@H]1C | -0.956 | -0.151 | 1.02 | -0.838 | -1.28 | -0.0721 | 0.0278 | -0.298 | 0.325 | -0.397 | -1.2 | 1.13 (inactive) | -0.111 | -0.108 | -0.788 | -0.843 | 0.864 | -0.597 | 1.48 | -2.62 |
